Laboratory results reported in PubChem BioAssay (Tox21).
Results filed as inconclusive are left out. Where a call stands in place of a potency, no number is given. Values without a mark were called inactive. Calls of active or inactive are those of the source. Calls come from the whole dose curve; as a rule, active = well fitted cell-killing curve with a large enough effect in the repeat runs; inconclusive = weak or mixed curves, or effect the other way; inactive = flat fitted curve, though single readings scatter.

Assay: cAMP Responsive Elements (CRE) small molecule antagonists, cell-based qHTS assay: qHTS cell viability counter screen (AID 2060913); note: nearly all actives have a fitted effect of over 40% in size
Details: CRE-bla HEK293T viability, CellTiter-Glo luminescence, 5 h; series mostly up to 92.4 µM
Summary of the method: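 CRE-bla HEK293T cells were seeded in assay medium with 10% dialyzed FBS, incubated 18 hrs at 37 C, then exposed to compounds plus 0.25 uM final NKH477 for 3 hrs. Viability was read by CellTiter-Glo luminescence after 30 min, in the same wells.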
Potency is the fitted concentration of half-maximal effect.

SMILES | Potency | viability change, negative = cytotoxic
Cc1cc(C)c(C)c(C)c1 | inactive | –
CN(C)CCC=C1c2ccccc2C=Cc2ccccc21 | inactive | –
CC1(C)[C@H]2CC[C@]1(C)[C@H](O)C2 | inactive | –
CCc1cccc(C)c1N(C(=O)C(=O)O)C(C)COC (stereo not given) | inactive | –
O=C(O)c1cccc(N(Cc2cccnc2)c2ccc(OC(F)F)c(OC(F)F)c2)c1 | inactive | –
Cc1nc2ccccc2n1Cc1ccc(Cl)cc1 | inactive | –
NCCCCCC(=O)O | inactive | –
CCOC(=O)c1cc(=O)c2c(OCC(COc3cccc4oc(C(=O)OCC)cc(=O)c34)OC(=O)[C@@H](N)CCCCN)cccc2o1 | inactive | –
CCCCCCOC(=O)NC(=N)c1ccc(NCc2nc3cc(C(=O)N(CCC(=O)OCC)c4ccccn4)ccc3n2C)cc1 | 26.6 µM (active) | –
O=C(O)c1cc(Cl)cc(Cl)c1O | inactive | –
N[C@@H](Cc1cc(I)c(O)c(I)c1)C(=O)O | inactive | –
CCCCC(CC)COC(=O)c1ccccc1C(=O)O (stereo not given) | inactive | –
Cc1cccc(C)c1C | inactive | –
C1COCO1 | inactive | –
CC(C)OP(=O)(CP(=O)(OC(C)C)OC(C)C)OC(C)C | inactive | –
NC(=O)NC1N=C([O][Al])NC1=O (stereo not given) | inactive | –
CCCOC(=O)CCCCC(=O)OCCC | inactive | –
CN(C1CCCCC1)S(=O)(=O)c1ccccc1N | inactive | –
O=C1CCC(C2CCCCC2)CC1 | inactive | –
C[C@H]1C[C@H]2[C@@H]3CCC4=CC(=O)C=C[C@]4(C)[C@@]3(F)[C@@H](O)C[C@]2(C)[C@@]1(O)C(=O)CO | inactive | –

SMILES | Potency | viability change, negative = cytotoxic
C=CC(=O)OCC(CO)(COC(=O)C=C)COC(=O)C=C | 28.5 µM (active) | –
CCCCCCCCCC(C)=O | inactive | –
Cc1cccc(Nc2ccncc2S(=O)(=O)NC(=O)NC(C)C)c1 | inactive | –
COc1cc(C(=O)NCCCCCC(=O)O)cc(OC)c1OC | inactive | –
CC(C)CCCC(C)(C)O | inactive | –
CCS(=O)(=O)c1ccc(OC)c(C(=O)OC)c1 | inactive | –
CCCCC(=O)O[C@]1(C(=O)CO)CC[C@H]2[C@@H]3CCC4=CC(=O)CC[C@]4(C)[C@H]3[C@@H](O)C[C@@]21C | inactive | –
COC(=O)C(C)O (stereo not given) | inactive | –
CC(C)=CCl | inactive | –
CCCCc1ccc2c(n1)[C@@H](c1ccc(OC)cc1C[C@H](C)C(=O)O)[C@H](C(=O)O)[C@H]2c1ccc2c(c1)OCO2 | inactive | –
COC(=O)CCc1ccc(OCC(O)CNC(C)C)cc1 (stereo not given) | inactive | –
CC(C)(C)c1cccc(C(C)(C)C)c1O | inactive | –
c1cc(CCCc2ccncc2)ccn1 | inactive | –
Cc1c(F)c(N2CCNC(C)C2)cc2c1c(=O)c(C(=O)O)cn2C1CC1 (stereo not given) | inactive | –
CC(C)OC(=O)c1cc(C(=O)OC(C)C)cc([N+](=O)[O-])c1 | inactive | –
NCC(=O)O | – | -2.51% [at 18.9 µM]
CCN1CCCC1CNC(=O)c1cc(S(N)(=O)=O)ccc1OC (stereo not given) | inactive | –
Oc1ccc(C2(c3ccc(O)c(C4CCCCC4)c3)CCCCC2)cc1C1CCCCC1 | 43.3 µM (active) | –
COc1cc([C@@H]2c3cc4c(cc3[C@H](O)[C@H]3COC(=O)[C@H]23)OCO4)cc(OC)c1OC | inactive | –
CCC(C)NC(N)=O (stereo not given) | inactive | –
